Measurements reported in PubChem BioAssay (NCI).
Compounds without any hit were thinned out: in the full panel of roughly 83,000, 20% have a hit.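 Note: values are percent growth. 100 is the growth of untreated cells, values between 100 and 0 indicate rising inhibition; between -100 and 0 indicates cell death.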 Calls of active or inactive are those of the source. The calls were made as follows: active = growth percent below 10; inactive = the rest.

Assays:
Assay in all cases: NCI-60 one-dose screen, 48 h (100 = growth as untreated, 0 = no growth, -100 = all killed)
NCI-H322M lung = details: 10 µM
HOP-62 NSCLC = details: 10 µM
A549/ATCC NSCLC = details: 10 µM
COLO 205 colon = details: 10 µM
DU-145 prostate = details: 10 µM
MALME-3M melanoma = details: 10 µM
SF-268 CNS = details: 10 µM
SF-295 CNS = details: 10 µM
SF-539 CNS = details: 10 µM
UACC-257 melanoma = details: 10 µM
M14 melanoma = details: 10 µM
HCT-15 colon = details: 10 µM
HT29 colon = details: 10 µM
SNB-75 CNS = details: 10 µM
SNB-19 CNS = details: 10 µM
SK-MEL-5 melanoma = details: 10 µM
UACC-62 melanoma = details: 10 µM
SK-MEL-28 melanoma = details: 10 µM
SK-MEL-2 melanoma = details: 10 µM
HL-60(TB) leukemia = details: 10 µM unless noted

Measured: growth

CC[C@]12C=CCN3CC[C@@]4(c5ccc(OC)cc5N(C)[C@H]4[C@@](O)(C(=O)OC)[C@@H]1OC(=O)CCCC[P+](c1ccc(C)cc1)(c1ccc(C)cc1)c1ccc(C)cc1)[C@@H]32
active: NCI-H322M lung -97.6% | HOP-62 NSCLC -84% | A549/ATCC NSCLC -92.2% | COLO 205 colon -64.1% | DU-145 prostate -84.5% | MALME-3M melanoma -96% | SF-268 CNS -61.1% | SF-295 CNS -91.8% | SF-539 CNS -98.7% | UACC-257 melanoma -95% | M14 melanoma -88.3% | HCT-15 colon -90.1% | HT29 colon -81.8% | SNB-75 CNS -87.6% | SNB-19 CNS -96.5% | SK-MEL-5 melanoma -98.5% | UACC-62 melanoma -97.4% | SK-MEL-28 melanoma -97.8% | SK-MEL-2 melanoma -87.3% | HL-60(TB) leukemia -42.2%

C[C@H]1[C@H](OC(=O)CCC(=O)N(CCCc2cn(-c3ccc(C#N)cc3)nn2)CCNc2ccnc3cc(Cl)ccc23)O[C@@H]2OC3(C)CC[C@H]4[C@H](C)CC[C@@H]1[C@@]24OO3
inactive: NCI-H322M lung 82.9% | HOP-62 NSCLC 66.4% | A549/ATCC NSCLC 51.5% | COLO 205 colon 14.5% | DU-145 prostate 69.3% | MALME-3M melanoma 13.3% | SF-268 CNS 54.9% | SF-295 CNS 53.8% | SF-539 CNS 44.5% | UACC-257 melanoma 58.3% | M14 melanoma 48.1% | HCT-15 colon 12.1% | HT29 colon 18.6% | SNB-75 CNS 72.1% | SNB-19 CNS 69.8% | SK-MEL-5 melanoma 22.9% | UACC-62 melanoma 43.3% | SK-MEL-28 melanoma 59.5% | SK-MEL-2 melanoma 31.4%
active: HL-60(TB) leukemia -29.9%

O=C(NC([Se])=NC1CCCCC1)c1ccccc1
inactive: HOP-62 NSCLC 15.3% | A549/ATCC NSCLC 21.1% | COLO 205 colon 49.2% | DU-145 prostate 46.2% | MALME-3M melanoma 94.4% | SF-268 CNS 96.2% | SF-539 CNS 14.3% | UACC-257 melanoma 30.8% | M14 melanoma 69.8% | HCT-15 colon 44% | HT29 colon 29.7% | SNB-75 CNS 17.8% | SNB-19 CNS 24.6% | SK-MEL-5 melanoma 18% | SK-MEL-28 melanoma 33.3% | HL-60(TB) leukemia 16%
active: NCI-H322M lung 4.78% | SF-295 CNS 8.53% | UACC-62 melanoma 9.12% | SK-MEL-2 melanoma -2.88%

CC(=O)Oc1ccccc1C(=O)NC([Se])=NC1CCCCC1
inactive: A549/ATCC NSCLC 20.4% | COLO 205 colon 28.9% | DU-145 prostate 20% | SF-268 CNS 66.1% | M14 melanoma 20.7% | HT29 colon 32.1% | SNB-19 CNS 12.3%
active: NCI-H322M lung 0.722% | HOP-62 NSCLC 9.51% | MALME-3M melanoma -6.63% | SF-295 CNS -8.45% | SF-539 CNS -84.7% | UACC-257 melanoma -1.74% | HCT-15 colon 3.57% | SNB-75 CNS -75.3% | SK-MEL-5 melanoma -80% | UACC-62 melanoma -57.5% | SK-MEL-28 melanoma -14.7% | SK-MEL-2 melanoma -43.7% | HL-60(TB) leukemia 7.53%

COC(=O)CCn1c(-c2ccc(-n3cc(-c4ccc(O[C@H]5O[C@@H]6OC7(C)CC[C@H]8[C@H](C)CC[C@@H]([C@H]5C)[C@@]68OO7)cc4)nn3)cc2)nc2ccccc21
inactive: NCI-H322M lung 46.7% | HOP-62 NSCLC 32% | A549/ATCC NSCLC 30.9% | DU-145 prostate 34% | SF-268 CNS 31.8% | SF-295 CNS 21.1% | SF-539 CNS 20.9% | UACC-257 melanoma 27.9% | M14 melanoma 25.4% | HCT-15 colon 10.4% | HT29 colon 22.5% | SNB-75 CNS 48.5% | SNB-19 CNS 24.5% | UACC-62 melanoma 10.8% | SK-MEL-28 melanoma 28.6%
active: COLO 205 colon -26.6% | MALME-3M melanoma 0.0576% | SK-MEL-5 melanoma 1.38% | SK-MEL-2 melanoma -6.2% | HL-60(TB) leukemia -3.65%

CC12OOC(C)(OO1)C2CCC(=O)NCCCNc1ccnc2cc(Cl)ccc12 (centres undefined)
active: COLO 205 colon -62.6% | DU-145 prostate -74.4% | MALME-3M melanoma -94.6% | HCT-15 colon -45.1%
inactive: NCI-H322M lung 97.1% | HOP-62 NSCLC 95.1% | A549/ATCC NSCLC 87.8% | SF-268 CNS 101% | SF-295 CNS 102% | SF-539 CNS 52.9% | UACC-257 melanoma 96.2% | M14 melanoma 86% | HT29 colon 35% | SNB-75 CNS 103% | SNB-19 CNS 94.1% | SK-MEL-5 melanoma 86.4% | UACC-62 melanoma 87.2% | SK-MEL-28 melanoma 72% | SK-MEL-2 melanoma 100%

COCCOCCOCCOc1ccc(-n2cc(-c3ccc(O[C@H]4O[C@@H]5OC6(C)CC[C@H]7[C@H](C)CC[C@@H]([C@H]4C)[C@@]57OO6)cc3)nn2)cc1
active: COLO 205 colon -11.4% | MALME-3M melanoma 8.12% | SK-MEL-5 melanoma -24.4%
inactive: NCI-H322M lung 86.1% | HOP-62 NSCLC 73.6% | A549/ATCC NSCLC 60.1% | DU-145 prostate 42.6% | SF-268 CNS 59% | SF-295 CNS 40.4% | SF-539 CNS 47.6% | UACC-257 melanoma 39.7% | M14 melanoma 32% | HCT-15 colon 12.7% | HT29 colon 48.1% | SNB-75 CNS 66.5% | SNB-19 CNS 64% | UACC-62 melanoma 37.3% | SK-MEL-28 melanoma 44.6% | SK-MEL-2 melanoma 16.8% | HL-60(TB) leukemia 10.1%

CCOP(=O)(OCC)C(NC(C)=O)C(=O)SCCN (centres undefined)
inactive: NCI-H322M lung 102% | HOP-62 NSCLC 107% | A549/ATCC NSCLC 107% | COLO 205 colon 128% | DU-145 prostate 122% | MALME-3M melanoma 105% | SF-268 CNS 125% | SF-295 CNS 93.2% | SF-539 CNS 97.5% | UACC-257 melanoma 96.2% | M14 melanoma 106% | HCT-15 colon 102% | HT29 colon 113% | SNB-75 CNS 99.1% | SNB-19 CNS 96.9% | SK-MEL-5 melanoma 99.1% | UACC-62 melanoma 95.8% | SK-MEL-28 melanoma 108% | SK-MEL-2 melanoma 112% | HL-60(TB) leukemia 99.2%
